The results in this text go back to PubChem BioAssay (NCI).

Test in all cases: NCI-60 one-dose screen, 48 h (100 = growth as untreated, 0 = no growth, -100 = all killed)
Settings in all cases: 10 µM unless noted

For assay [1], the system named is NCI-H23 lung.
In assay [2] the test system is NCI-H226 lung.
Assay [3] has as its system NCI-H322M lung.
The test system of assay [4] is HOP-62 NSCLC.
Assay [5] concerns NCI-H460 lung.
The test system of assay [6] is HOP-92 NSCLC.
The subject of assay [7] is NCI-H522 lung.
Assay [8] deals with A549/ATCC NSCLC.
The test system of assay [9] is 786-0 renal.
The test system of assay [10] is DU-145 prostate.
In assay [11] the test system is K-562 leukemia.
The test system of assay [12] is MALME-3M melanoma.
Assay [13] deals with MDA-MB-231 breast.
In assay [14] the test system is RXF 393 renal.
Assay [15] deals with SF-268 CNS.
The subject of assay [16] is SF-295 CNS.
Assay [17] has as its system SF-539 CNS.
The test system of assay [18] is UACC-257 melanoma.
Assay [19] has as its system M14 melanoma.

About 83,000 compounds went through this panel and 20% of them were active in at least one assay; those are over-represented in the sample as a whole.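 Cells were grown in 96-well plates and exposed to the test compound at a single concentration for 48 hours; results are reported as percent growth, with values below 10 considered active.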 A number with no mark means an inactive call. Activity calls are given as the source filed them.

As for `O=C(NCc1cn(Cc2cccc(Oc3ccccc3)c2)nn1)c1cccnc1NCc1ccc(Cl)cc1`, the growth was 20.6% in assay [1]; 12.5% in assay [2]; 54.5% in assay [3]; 40.7% in assay [4]; 17.1% in assay [5]; 22.1% in assay [6]. In addition, the growth was 20.8% in assay [7]; 22.5% in [8]; 38% in [9]; 15% in [10]; 11.8% in [11]; 48.2% in [12]. Moreover, the growth is 25.4% in [13]; 3.54% (active) in assay [14]; 45.3% in assay [15]; 19.7% in assay [16]; -15.3% (active) in assay [17]; 47.3% in [18]. Also, in assay [19], the growth was 6.76% (active).
For `NC(=O)c1c(NC(=O)c2ccc(C(F)(F)F)cc2Cl)sc2c1CCC(=O)C2`, the growth in assay [1] is -7.98% (active); in assay [2], -22.6% (active); in [3], 14%; in assay [4], 1.14% (active); in [5], 0.92% (active); in [6], -61.7% (active). In addition, the growth in assay [7] is -25.6% (active); in assay [8], 9.42% (active); in [9], 17.1%; in assay [10], 18.9%; in assay [11], -11.7% (active); in assay [12], -24.7% (active). For the same compound, the growth in [13] is -55.3% (active); in [14], -39% (active); in assay [15], -2.06% (active); in assay [16], -27.2% (active); in assay [17] it was -84.8% (active); in assay [18] it was -22.4% (active). Besides, the growth in [19] is -30.1% (active).
On to `CNC(=O)c1cc(Oc2ccc3nc(NC(=O)Nc4cc(C(F)(F)F)cc(C(F)(F)F)c4)sc3c2)ccn1`, for which the growth in assay [1] was -67.9% (active); in assay [2], -13.7% (active); in assay [3], -46.6% (active); in [4], -70.5% (active); in assay [5], -57.5% (active); in assay [6] it was -54.6% (active). Besides, the growth was -71.9% (active) in assay [7]; -71.4% (active) in [8]; -64% (active) in assay [9]; -39.6% (active) in assay [10]; -2.97% (active) in assay [11]; -57.5% (active) in [12]. Also, the growth in assay [13] is -53.1% (active); in assay [14] it was -24.5% (active); in assay [15] it was -25.6% (active); in assay [16], -81.9% (active); in assay [17], -80% (active); in [18], -50.8% (active). Besides, in assay [19], the growth is -39% (active).
For the compound `N=C(N)c1ccc(-c2ccc(/C=C/c3ccccc3)s2)cc1`, the growth is 55.2% in [1]; 84.7% in [2]; 1% (active) in assay [3]; 33.3% in [4]; -60.1% (active) in [5]; 34.7% in [6]. Further, the growth in assay [7] is 20%; in assay [8] it was 12.7%; in assay [9], -38.3% (active); in assay [10], 1.59% (active); in assay [11], -27.7% (active); in assay [12] it was 61.2%. In addition, the growth in assay [13] is -51.5% (active); in assay [14], 39.2%; in assay [15], 60.7%; in [16] it was -61.7% (active); in assay [17] it was 17.2%; in [18], 105%. The growth in [19] is 31.8%.
`O=C(NC1CCOCC1)c1ccc2c(c1)CN(c1ncc(Cc3cccc(-n4cccn4)c3)s1)CC2`: the growth was 57.7% in assay [1]; 62% in assay [2]; 87.8% in assay [3]; 104% in assay [4]; 79.9% in [5]; 44.9% in [6]. Besides, the growth is 38.8% in assay [7]; 76% in assay [8]; 68.7% in [9]; 88.2% in assay [10]; 58.7% in assay [11]; 64.1% in [12]. Besides, the growth is 37.1% in assay [13]; 73.7% in assay [14]; 80.4% in [15]; 62.5% in [16]; 64.2% in [17]; 62.6% in assay [18]. In assay [19], the growth was 64%.
Take `O=C1C2=C(CCN(Cc3ccccc3)C2)N2CCN=C2N1Cc1ccc(C(F)(F)F)cc1`: the growth was 31% in assay [1]; 25.9% in [2]; 37.8% in assay [3]; 31% in assay [4]; 14.7% in assay [5]; 18.8% in [6]. The growth was 19.9% in assay [7]; 27.6% in assay [8]; 48.8% in assay [9]; 33% in [10]; 29.4% in assay [11]; 30.4% in [12]. Further, the growth in assay [13] was -9.28% (active); in [14] it was 54%; in [15], 39.2%; in [16] it was -10.8% (active); in [17], 40.8%; in assay [18] it was 15.5%. The growth in assay [19] is 37.2%.
As for `CC(C)(C)OC(=O)N1Cc2cc3ccccc3nc2C1CO` (configuration not stated), the growth in assay [1] is 85.9%; in assay [2] it was 92.1%; in assay [3] it was 104%; in assay [4], 102%; in assay [5], 107%; in assay [6], 96.7%. Also, the growth in [7] was 110%; in assay [8], 95.6%; in assay [9] it was 95.8%; in assay [10], 98.6%; in [11], 133%; in assay [12], 120%. Moreover, the growth in assay [13] is 96.6%; in assay [14], 66.5%; in [15] it was 102%; in assay [16], 92.8%; in assay [17], 95.7%; in [18], 19.1%. Moreover, the growth in assay [19] is 98.7%.
Consider `COc1cccc(-c2nc3sccn3c2-c2ccnc(NCCNS(=O)(=O)c3c(Cl)cccc3Cl)c2)c1`, for which the growth is 60.2% in [1]; 57.4% in [2]; 87.4% in [3]; 88.4% in assay [4]; 61% in [5]; 43% in assay [6]. The growth is 60.5% in [7]; 47.1% in assay [8]; 62.6% in assay [9]; 63% in assay [10]; 29.3% in assay [11]; 77.8% in assay [12]. Moreover, the growth was 76.7% in assay [13]; 69.9% in [14]; 26.1% in [15]; 60.7% in assay [16]; 85.9% in assay [17]; 85.1% in assay [18]. Further, the growth in assay [19] is 57.7%.
